# Data reported in PubChem BioAssay (NCATS).
# Records with an inconclusive call do not appear. Unmarked numbers belong to inactive results. Activity calls are given as the source filed them. Calls follow the shape of the dose curve; as a rule, active = well fitted cell-killing curve with a large enough effect; inconclusive = small, poorly fitted or top-dose-only effect, or effect the other way; inactive = no such curve, though single readings can be large or run the other way.
# Experiment: Quantitative High-Throughput drug screen in 47 multiple myeloma cell lines against the NCATS MIPE library collection: KMS26_JCRB cell viability assay (AID 1918975); also: nearly all actives have a fitted effect of over 45% in size;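 as to viability (% of DMSO): 100% = DMSO-treated wells and 0% = wells with media only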
# Conditions: KMS26 myeloma cells viability, CellTiter-Glo ATP, 48 h; series mostly up to 45.8 µM; viability (% of DMSO): at the top concentration
# How it was run: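 Steps: seed 500 cells per well; pin-transfer MIPE 4.0 library; incubate 48 h at 37C, 5% CO2, humidified; add CellTiter-Glo, 5 min room temperature; read luminescence.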
# Potency is read from the fitted curve at half-maximal effect.
Compound,Potency,viability (% of DMSO)
CN(C)CC[C@H](CSc1ccccc1)Nc1ccc(S(=O)(=O)NC(=O)c2ccc(N3CCN(Cc4ccccc4-c4ccc(Cl)cc4)CC3)cc2)cc1[N+](=O)[O-],1.66 µM (active),
CCOC(=O)N1CCN([N+]([O-])=NOc2cc(ON=[N+]([O-])N3CCN(C(=O)OCC)CC3)c([N+](=O)[O-])cc2[N+](=O)[O-])CC1,2.35 µM (active),
O=C(CC12CC3CC(CC(C3)C1)C2)Nc1cccc2nc(NCCNCCO)ccc12,18.7 µM (active),
COc1ccc(-c2oc3c(CC=C(C)C)c(O)cc(O)c3c(=O)c2O)cc1,16.6 µM (active),
CN[C@@H]1CN(c2ccc3c(=O)c(C(=O)O)cn(-c4nccs4)c3n2)C[C@@H]1OC,18.2 µM (active),
CCC(C)SSc1ncc[nH]1 (stereo not drawn),3.72 µM (active),
CCOC(=O)c1c(CSc2ccccc2)n(C)c2cc(Br)c(O)c(CN(C)C)c12,11.8 µM (active),
C[C@@H]1O[C@@H](O[C@H]2CC[C@@]3(C)[C@H](CC[C@@H]4[C@H]3C[C@@H](O)[C@]3(C)[C@@H](C5=CC(=O)OC5)CC[C@]43O)C2)C[C@H](O)[C@@H]1O[C@H]1C[C@H](O)[C@H](O[C@H]2C[C@H](O)[C@@H](O)[C@@H](C)O2)[C@H](C)O1 (stereo in doubt),0.27 µM (active),
CNC1CCC(N(Cc2cccc(-c3ccncc3)c2)C(=O)c2sc3ccccc3c2Cl)CC1 (stereo not drawn),20.9 µM (active),
NS(=O)(=O)c1cc(Cl)c(Cl)c(S(N)(=O)=O)c1,,136%
NC1(C(=O)N[C@@H](CCO)c2ccc(Cl)cc2)CCN(c2ncnc3[nH]ccc23)CC1,0.209 µM (active),
N#CC(c1ccc(Cl)cc1)c1c(Cl)cc(-n2ncc(=O)[nH]c2=O)cc1Cl (stereo not drawn),,107%
CCc1cc(-c2n[nH]c(C)c2-c2ccc3c(c2)OCCO3)c(O)cc1O,5.26 µM (active),
Cc1cn([C@@H]2C[C@@H](O)[C@H](CO)O2)c(=O)[nH]c1=O,,163%
Cc1ccc(NC(=O)Nc2cc(C(F)(F)F)ccc2F)cc1Nc1ccc2c(c1)NC(=O)C2=Cc1ccc[nH]1,37.2 µM (active),
CC(C)(C)c1nc(-c2cccc(NS(=O)(=O)c3c(F)cccc3F)c2F)c(-c2ccnc(N)n2)s1,,135%
O=S(=O)(NCCNCC=Cc1ccc(Br)cc1)c1cccc2cnccc12,13.2 µM (active),
CN[C@@H](C)[C@H]1[C@H](O)C[C@@]2(C)[C@@H]3CC[C@H]4C(C)(C)[C@@H](NC)CC[C@@]45C[C@@]35CC[C@]12C,,92.7%
COC(=O)Nc1ccc(-c2nc(N3CCOCC3)c3cnn(C4CCN(C(=O)OC)CC4)c3n2)cc1,1.66 µM (active),
COc1c(C)cnc(Cn2cnc3c(Cl)nc(N)nc32)c1C,0.209 µM (active),
C[C@@H]1C[C@H]2[C@@H]3CCC4=CC(=O)C=C[C@]4(C)[C@@]3(F)[C@@H](O)C[C@]2(C)[C@@]1(O)C(=O)CO,,102%
C=C1[C@H](n2cnc3c(=O)[nH]c(N)nc32)C[C@H](O)[C@H]1CO,,136%
Cc1nc(NC(=O)N2CCC[C@@H]2C(N)=O)sc1-c1csc(C(C)(C)C)n1,1.18 µM (active),
CNC(=O)c1ccc2c(C(=Nc3cccc(CN(C)C)c3)c3ccccc3)c(O)[nH]c2c1,0.662 µM (active),
Cc1[nH]c(C=C2C(=O)Nc3ccc(S(=O)(=O)N(C)c4cccc(Cl)c4)cc32)c(C)c1C(=O)N1CCN(C)CC1,23.5 µM (active),

# Experiment: Quantitative High-Throughput drug screen in 47 multiple myeloma cell lines against the NCATS MIPE library collection: MMM1_PLB cell viability assay (AID 1918976); also: nearly all actives have a fitted effect of over 35% in size
# Conditions: MMM1 myeloma cells viability, CellTiter-Glo, 48 h; series mostly up to 45.8 µM; viability (% of control): at the top concentration
# How it was run: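 MIPE 4.0 approved/investigational drugs; 500 cells/well; 48 h 37 °C humidified 5% CO2; CTG luminescence readout; DMSO = 100%, media = 0% viability.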
row,Compound,Potency
1,CN(C)CC[C@H](CSc1ccccc1)Nc1ccc(S(=O)(=O)NC(=O)c2ccc(N3CCN(Cc4ccccc4-c4ccc(Cl)cc4)CC3)cc2)cc1[N+](=O)[O-],0.526 µM (active)
2,O=c1[nH]c(=O)n([C@H]2C[C@@H](O)[C@@H](CO)O2)cc1C(F)(F)F,3.32 µM (active)
3,COc1ccc(-c2oc3c(CC=C(C)C)c(O)cc(O)c3c(=O)c2O)cc1,20.9 µM (active)
4,N#CC(c1ccnc(NCCc2cccnc2)n1)c1nc2ccccc2s1 (stereo not drawn),20.9 µM (active)
5,CN[C@@H]1CN(c2ccc3c(=O)c(C(=O)O)cn(-c4nccs4)c3n2)C[C@@H]1OC,8.12 µM (active)
6,CCC(C)SSc1ncc[nH]1 (stereo not drawn),7.43 µM (active)
7,CCOC(=O)c1c(CSc2ccccc2)n(C)c2cc(Br)c(O)c(CN(C)C)c12,18.7 µM (active)
8,C[C@@H]1O[C@@H](O[C@H]2CC[C@@]3(C)[C@H](CC[C@@H]4[C@H]3C[C@@H](O)[C@]3(C)[C@@H](C5=CC(=O)OC5)CC[C@]43O)C2)C[C@H](O)[C@@H]1O[C@H]1C[C@H](O)[C@H](O[C@H]2C[C@H](O)[C@@H](O)[C@@H](C)O2)[C@H](C)O1 (stereo in doubt),0.171 µM (active)
9,CNC1CCC(N(Cc2cccc(-c3ccncc3)c2)C(=O)c2sc3ccccc3c2Cl)CC1 (stereo not drawn),20.9 µM (active)
10,NS(=O)(=O)c1cc(Cl)c(Cl)c(S(N)(=O)=O)c1,18.7 µM (active)
11,NC1(C(=O)N[C@@H](CCO)c2ccc(Cl)cc2)CCN(c2ncnc3[nH]ccc23)CC1,0.0105 µM (active)
12,Cc1ccc(NC(=O)Nc2cc(C(F)(F)F)ccc2F)cc1Nc1ccc2c(c1)NC(=O)C2=Cc1ccc[nH]1,33.2 µM (active)
13,O=S(=O)(NCCNCC=Cc1ccc(Br)cc1)c1cccc2cnccc12,20.9 µM (active)
14,COC(=O)Nc1ccc(-c2nc(N3CCOCC3)c3cnn(C4CCN(C(=O)OC)CC4)c3n2)cc1,0.418 µM (active)
15,COc1c(C)cnc(Cn2cnc3c(Cl)nc(N)nc32)c1C,0.935 µM (active)
16,C=C1[C@H](n2cnc3c(=O)[nH]c(N)nc32)C[C@H](O)[C@H]1CO,3.72 µM (active)
17,CCn1c(-c2nonc2N)nc2cncc(CNC3CCNCC3)c21,8.33 µM (active)
18,Cc1[nH]c(C=C2C(=O)Nc3ccc(S(=O)(=O)N(C)c4cccc(Cl)c4)cc32)c(C)c1C(=O)N1CCN(C)CC1,18.7 µM (active)
